Key:
Conditions in all cases: Compound Concentration (nM):1000
PDGFRB = tested on: PDGFRB
PDPK1 = tested on: PDPK1
PFCDPK1(P.falciparum) = tested on: T1, PFCDPK1(P.falciparum)
T1 construct: gene CDPK1

PFPK5(P.falciparum) = tested on: T2, PFPK5(P.falciparum)
T2 construct: gene MAL13P1.279

PFTAIRE2 = tested on: T3, PFTAIRE2
T3 construct: gene CDK15

PFTK1 = tested on: T4, PFTK1
T4 construct: gene CDK14

PHKG1 = tested on: PHKG1
PHKG2 = tested on: PHKG2
PIK3C2B = tested on: PIK3C2B
PIK3C2G = tested on: PIK3C2G
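Also: KINOMEscan scanMAX binding as percent activity remaining versus control; lower means stronger binding.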

Compound	Percent Control (PDGFRB) [%]	Percent Control (PDPK1) [%]	Percent Control (PFCDPK1(P.falciparum)) [%]	Percent Control (PFPK5(P.falciparum)) [%]	Percent Control (PFTAIRE2) [%]	Percent Control (PFTK1) [%]	Percent Control (PHKG1) [%]	Percent Control (PHKG2) [%]	Percent Control (PIK3C2B) [%]	Percent Control (PIK3C2G) [%]
Cl.O=S1CCN(Cc2ccc(-c3ccc4ncnc(Nc5ccc(OCc6ccccc6)c(F)c5)c4c3)o2)CC1 [GW576924A]	100	100	83	100	100	100	100	100	100	78
COc1cc(N2CCN(C(C)C)CC2)ccc1Nc1nc(Nc2ccc(F)cc2C(=O)NC[C@@H](O)CO)c2cc[nH]c2n1 [GSK1392956A]	100	91	94	74	100	100	29	39	100	96
COc1cc2ncnc(Nc3ccc4c(cnn4Cc4ccccc4)c3)c2cc1OC.Cl [GW282449A]	100	100	57	100	100	100	100	100	100	97
COc1cccc(-n2ncc3c(N/N=C/c4ccncc4)ncnc32)c1 [GW784752X]	60	92	33	100	74	95	37	93	100	98
NS(=O)(=O)c1ccc(N/N=C2\C(=O)Nc3ccc(C(=O)NCCc4c[nH]cn4)cc32)cc1 [GW300660X]	100	97	69	78	100	100	100	71	100	86
COc1cc(/C=N/Nc2ncnc3[nH]ncc23)ccc1O [GW578748X]	38	83	18	100	96	100	100	88	72	51
CN(C)CCNC(=O)Nc1ccc(N(C)c2ccnc(Nc3ccc(CS(C)(=O)=O)cc3)n2)cc1.Cl [GW830900A]	0	83	83	100	90	100	92	100	100	95
NS(=O)(=O)c1ccc(Nc2ncc(-c3ccccc3)o2)cc1 [GW572399X]	3.4	100	27	100	98	100	100	100	100	100
CCS(=O)(=O)c1ccc(OC)c(Nc2ncc(-c3cccc(F)c3)o2)c1 [GW621970X]	5.4	100	4.1	100	100	95	100	100	100	100
C/C(Nc1ccc(S(N)(=O)=O)cc1)=C1/C(=O)Nc2ccccc21 [GW335962X]	59	100	77	91	95	72	94	53	100	90
NS(=O)(=O)c1ccc(N/N=C2\C(=O)Nc3ccc(-c4cnco4)cc32)cc1 [GW276655]	57	82	93	95	60	94	100	81	86	96
